Rows were chosen to be rich in hits. Some 1.5% of all compounds tested hit in one or more screens of this group.
BRCA1 expr up: increases BRCA1 expression; MCF7-BRCA1-FFLuc reporter, luminescence, 48 h; response scale: scaled: vehicle 0%, 10 µM genistein 100%; actives 1.1% (n = 380,000); Potency, µM (top dose mostly 46.1 µM), for the others: top-dose activation, hits mostly activators; note: potency is the fitted concentration of half-maximal effect; nearly all actives have a fitted effect of over 80% in size
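MCF7-BRCA1-FFLuc, 2000 cells/well; 2 h attach, 37 °C/5% CO2; compound 48 h; luciferase substrate 15 min; luminescence end-point. Norm. to genistein 10 microM max activation and DMSO; concentration-response curves fitted.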
PINK1 modulator: PINK1 expression modulation. PINK1 immunofluorescence, high-content cytometry, 24 h. actives 0.2% (n = 410,000). Potency, µM (top dose mostly 76.6 µM), inactives show top-dose activation (PINK1 increase), usual class: activators; active = well fitted activation curve with a large enough effect; inconclusive = small, poorly fitted or top-dose-only effect; cell line not stated here; note: potency is the fitted concentration of half-maximal effect; % of control where 0% means no effect; nearly all actives have a fitted effect of over 65% in size
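Stable cell line, 250 cells/well, 12 h attachment; compounds pinned at 5 concentrations, 24 h; CCCP control. Fixed with nuclear dye, primary antibodies 12 h at 10 degrees C, secondary plus cell stain; laser-scanning cytometer read.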
TCR act: activates T cell receptor signaling; 330,000 tested, under 10 active; primary human leukocytes, anti-CD3, IL-2 HTRF, 48 h; Potency, µM (series often up to 9.22 µM), inactives show at the highest dose activation of IL-2 secretion, hits mostly activators; AID 504894; note: % of control where 0% means no effect
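Primary human leukocytes receive a-CD3 beads and test compound and are incubated 48 hr. Secreted IL-2 is then assayed by HTRF, measuring 665nm acceptor emission after 320nm excitation of the europium donor.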
Akt phos inh: blocks phosphorylation of Akt; activity change, % for hits at 50 µM; actives 0.32% (n = 360,000); AID 651550; Neuro2A IGF-stimulated pAkt S473 HTRF, 20 min; active compounds read low; in the data active = activity change below about -80%; inconclusive = mostly about -51% to -80%; note: % is set by controls: 0 for no effect and ±100 for the full control effect
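Neuro2A cells (4,500/well, DMEM with 0.5% FBS) were treated with compound at a single 50 µM final concentration, stimulated with 6 nM IGF for 20 min at 37 °C, and lysed. Phospho-Akt Ser473 was read by HTRF as 665/615 ratio ×10^4.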
Starred values were filed as active, the others as inactive; i = inactive; ? = inconclusive; . = no result given; ! = repeats disagree; [ ] = another dose, or the depositor's remark. Unless noted, calls come from the whole dose curve; as a rule, active = well fitted curve in the direction sought with a large enough effect; inconclusive = small, poorly fitted or top-dose-only effect, or another doubt; inactive = no such curve, though single readings can be large; an effect the other way counts as inactive or inconclusive.

SMILES	BRCA1 expr up	PINK1 modulator	TCR act	Akt phos inh
COc1cccc(CNC(=O)c2c(OC)cc(=O)n3c2CCN(C(=O)c2ccccc2Cl)CC3)c1	.	1%	.	.
CCCOc1ccc(C(=O)Nc2ccc3c(c2)OCO3)cc1	3.2µM*	8%	3%	i
O=C(/C=C/c1ccco1)NCCc1ccccc1	6.3µM*	-2%	-2%	i
CSc1ccc2cc(CNCc3ccccc3F)c(N3CCCC(CO)C3)nc2c1 (centres undefined)	.	0%	.	.
COC(=O)c1c(OCc2cccnc2)cc(=O)n2c1CCN(C(=O)c1ccc(OC)c(F)c1)CC2	.	1%	.	.
COc1cccc2cc(-c3csc(-c4ccc(Cl)cc4)n3)c(=O)oc12	.	4%	.	.
CCN(CC)c1nc(C)nc2c1cnn2CCc1ccccc1	8.9µM*	2%	-1%	i
Cc1ccc2c(=O)cc(C(=O)Nc3sc4c(c3C(N)=O)CCCC4)oc2c1	.	12%	.	.
CCc1ccccc1NC(=O)COC(=O)c1cn(CC)c2nc(C)ccc2c1=O	4%	1%	.	.
CC(C)OC(=O)CSc1nnc(CNc2nc(-c3ccccc3)cs2)n1C	-2%	-1%	-1%	-103%*
CCOC(=O)c1ccc(NC(=O)CC2C(=O)OCCN2CC)cc1 (centres undefined)	14%	0%	3%	i
COc1ccc(OC)c(CN2C[C@H](Sc3ccc(F)cc3)C[C@H]2C(=O)N(C)C)c1	.	-1%	.	.
O=C(NCCN1Cc2ccccc2OC(c2ccsc2)C1)c1ccc2[nH]ccc2c1 (centres undefined)	.	-1%	.	.
O=C(CNC(=O)c1ccc(Br)cc1)Nc1ccc2c(c1)CCC2	-11%	4%	4%	i
Cc1cccc(-n2c(C)cc(/C=N\NC(=O)c3ccco3)c2C)c1	8.9µM*	4%	-4%	i
Cc1c(C#N)c2ncnc(N)c2n1-c1ccccc1	-25%	-2%	-1%	-104%*
COc1cccc(CNC(=O)c2c(OC)cc(=O)n3c2CCN(C(=O)C2CC24CCCC4)CC3)c1 (centres undefined)	.	2%	.	.
O=C(Nc1ccc2c(c1)OCO2)Nc1ccc2c(c1)OCO2	?	1%	6%	i
Cc1cc(N2CCN(C)CC2)nc2ccc(NC(=O)c3ccccc3F)cc12	11µM*	2%	-3%	i
Cc1ccn(CCC(=O)NCC2Cc3cc(Cl)cc(-c4ccc5[nH]ccc5c4)c3O2)n1 (centres undefined)	.	3%	.	.
Cn1nnnc1SCc1csc(Nc2ccccc2)n1	13µM*	0%	0%	i
c1coc(-c2nn3c(-c4ccco4)nnc3s2)c1	21%	1%	0%	i
Nc1ccc(-c2nnn(Cc3ccccc3F)n2)cc1	11µM*	-1%	.	i
Cc1cc(/C=N/Nc2ccc([N+](=O)[O-])cn2)c(C)n1-c1ccccc1	10µM*	1%	-5%	i
CCOc1ccc(NC(=O)CN2CCN(CC(=O)c3ccc(OCC)cc3)CC2)cc1	2%	1%	-1%	i
SMILES	BRCA1 expr up	PINK1 modulator	TCR act	Akt phos inh
CCCCCCC(=O)Nc1nnc(CC)s1	-35%	-1%	5%[46.1 µM]	-123%*
O=C(N/N=C/c1ccc2c(c1)OCO2)c1ccc(Br)o1	5.6µM*	11%	-3%[46.1 µM]	i
O=C(NCCCn1cccn1)c1cc(COc2ccccc2)on1	11µM*	0%	.	i
COc1ccc(C(=O)Cc2ccccc2C(=O)O)cc1	-22%	-5%	-4%	i
CC(C)(C)C1=Nn2c(nnc2-c2ccccn2)SC1	0%	-2%	5%	-111%*
COc1cc(Cl)ccc1OCc1cc(C(=O)N(C)C2CCOC2)no1 (centres undefined)	13µM*	1%	1%	i
CCN1CCCC1CNC(=O)c1cnn(-c2nccc(-c3cc4ccccc4o3)n2)c1C1CC1 (centres undefined)	.	1%	.	.
N/C(=N\OC(=O)C1CCCCC1)c1ccccn1	11µM*	2%[38.3 µM]	-1%	i
Cc1cccc(C(=O)OC(C)C(=O)Nc2ccc(S(=O)(=O)N3CCCC3)cc2)c1O (centres undefined)	-55%	-1%	2%	i
CCC(C)[C@H](N)c1nnc(SCc2ccc(Cl)c(Cl)c2)o1 (some centres undefined)	0%	1%	.	.
COCCn1c(=N)c(C(=O)NCCc2ccc(OC)cc2)cc2c(=O)n3cccc(C)c3nc21	0%	1%	-1%	-107%*
CC(C)C(=O)NCCc1c[nH]c2ccccc12	27%	0%	3%[46.1 µM]	i
CCCCCCN1C[C@H](O)[C@@H](n2cc(-c3ccc(F)cc3)nn2)C[C@@H]1c1ccc(Cl)cc1	-37%	16µM*	.	i
Cc1ccc(CNc2ncnc3sc(C(=O)N4CCC(N5CCCC(O)C5)CC4)c(C)c23)o1 (centres undefined)	.	1%	.	.
COc1cccc(CNC(=O)c2c(OC)cc(=O)n3c2CCN(C(=O)c2ccc(C)s2)CC3)c1	.	1%	.	.
Cc1ccc(S(=O)(=O)/N=C(/Nc2ccc([N+](=O)[O-])cc2[N+](=O)[O-])c2ccccc2)cc1	-71%	35µM*	2%[46.1 µM]	i
O=C(Nc1ccc(Oc2cccnc2)cc1)c1ccccc1F	4µM*	-4%	2%	i
C=CCOc1ccc(CNn2cn[nH]c2=S)cc1OCC	-4%	20%[38.3 µM]	.	-82%*
O=C(O)Cn1cnc2c(oc3ccccc32)c1=O	0%	0%	4%	i
CC(=O)c1c(C)nc(C)nc1NC(=O)C(C)C	0%	-1%	3%	-124%*
COc1cc(=O)n2c(c1C(=O)N(C)Cc1nonc1C)CCN(Cc1ccc(C)cc1C)CC2	.	-1%	.	.
Cc1cccc2c(Nc3ccc4c(c3)OCO4)nc(CN3CCC(N4CCCCC4)CC3)nc12	.	9%	.	.
Cc1ccc(NC(=S)NC(=O)C2CC2)c(C)c1	11µM*	4%	-1%	i
C=CCn1cnc2c(NCc3ccccc3)ncnc21	4µM*	0%	-2%	i
CCc1cc(C(=O)NCCN2Cc3ccccc3OC(c3ccsc3)C2)n(C)n1 (centres undefined)	.	1%	.	.
SMILES	BRCA1 expr up	PINK1 modulator	TCR act	Akt phos inh
CCOC(=O)c1cnc(SCC(C)C)nc1N	7.9µM*	-4%	0%	i
c1ccc(Cc2nc(-c3ccccn3)no2)cc1	5µM*	2%[38.3 µM]	10%	i
Cc1ncc2c(c1CNC(=O)/C=C/c1cccs1)CCN(C(=O)c1cc(C(C)C)on1)C2	.	-1%	.	.
Cc1ccc(N2C(=O)[C@@H]3Cc4ccccc4CN3C2=O)cc1	19%	-2%[38.3 µM]	-6%	i
O=C(NNC(=S)NC(=O)c1ccccc1[N+](=O)[O-])c1ccccc1[N+](=O)[O-]	21%	3%[38.3 µM]	2%	i
O=C(CN1C(=O)NC2(CCCCCC2)C1=O)c1ccc2c(c1)OCCO2	2.8µM*	0%	2%	i
O=C(NCCc1nnc2n1CCN(Cc1ccsc1)CC2)c1ccc(F)cc1	.	1%	.	.
COc1cccc(C(=O)NC2=NCCS2)c1OC	13µM*	-1%[38.3 µM]	-15%	i
CN(C(=O)c1cc(COc2c(F)cccc2F)on1)C1CCOC1 (centres undefined)	74%	1%	-3%	i
O=C1c2ccsc2SCCN1Cc1ccc(F)cc1	-10%	-1%	3%	i

Source: PubChem BioAssay (National Center for Advancing Translational Sciences (NCATS))
